Laboratory results from PubChem BioAssay AID651814 (National Center for Advancing Translational Sciences (NCATS), 2012).
Screen size: about 2,100 compounds; about 590 (28%) were called active. Not shown: some 42% with an inconclusive outcome. The list shows a part of the results. Values without a mark were called inactive. The call rests on the fitted dose curve; in most records, active means well fitted inhibition curve with a large enough effect; inconclusive means small, poorly fitted or top-dose-only effect; inactive means flat fitted curve, though single readings scatter.

Target: DNA dC->dU-editing enzyme APOBEC-3F (Homo sapiens) (UniProt Q8IUX4)
Assay: qHTS for inhibitors of Vif-A3F interactions: Cherry picks; further: nearly all actives have a fitted effect of over 70% in size;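 on max response: % of control where 0% means no effect; active compounds raise eYFP fluorescence by blocking Vif-driven A3F loss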
Conditions: HeLa A3F-eYFP + Vif (tagged APOBEC3F with the HIV-1 protein that degrades it), eYFP fluorescence, 24 h
Method in brief: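 HeLa cells stably expressing A3F-eYFP plus Vif, cultured overnight, then exposed to compounds at several concentrations for 24 h at 37 deg C. Reduced Vif-driven degradation read as rising eYFP fluorescence (488 nm ex/500-530 nm em) by laser-scanning cytometry; MG132 as positive control.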
Potency means the concentration at half of the fitted maximal effect.

DNA dC->dU-editing enzyme APOBEC-3F (Homo sapiens), sequence (Q8IUX4 whole entry, looked up): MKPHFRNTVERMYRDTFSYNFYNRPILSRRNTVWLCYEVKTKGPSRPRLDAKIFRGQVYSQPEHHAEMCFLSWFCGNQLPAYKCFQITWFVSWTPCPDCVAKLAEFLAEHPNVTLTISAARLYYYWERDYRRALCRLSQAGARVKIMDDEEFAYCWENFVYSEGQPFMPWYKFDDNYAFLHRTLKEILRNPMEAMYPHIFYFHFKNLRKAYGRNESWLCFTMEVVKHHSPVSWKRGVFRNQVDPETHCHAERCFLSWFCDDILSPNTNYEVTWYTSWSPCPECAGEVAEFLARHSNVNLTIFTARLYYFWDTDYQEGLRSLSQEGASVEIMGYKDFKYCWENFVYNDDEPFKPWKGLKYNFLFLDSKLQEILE

Structure (SMILES) | max response [%] | Potency
COc1ccccc1NC(=O)Cc1ccc(-c2ccccc2)cc1 | 3.04 | –
CCOC(=O)c1cc2n(c1N)-c1ccccc1C2=O | -16.6 | –
O=[N+]([O-])c1cc(Cl)c2cccnc2c1O | 3.56 | –
N#CCC(=O)N/N=C/c1ccc(N2N=C(c3ccccc3)CC2c2ccccc2)cc1 (centres undefined) | – | 18.4 µM (active)
CN1CCCc2cc(/C=C/c3ccnc4ccccc34)ccc21 | – | 4.11 µM (active)
Cc1ccc2c(Cl)c(C)c(N3CCCC3)nc2n1 | 1.73 | –
CC(C)(C)NC(=S)N/N=C\c1ccc(-c2ccc([N+](=O)[O-])cc2)o1 | – | 14.6 µM (active)
Cc1c2ccccc2nc2c(F)c(NC(C)C)c(F)c(F)c12 | – | 6.51 µM (active)
COc1cc(/C=C/C(C)=NNc2ccccc2)ccc1O | -28.1 | –
Cc1cc(-n2c(C)cc(C(=O)CCl)c2C)no1 | -21.8 | –
N#C/C(=C/c1ccc2c(c1)OCO2)C(=O)Nc1ccc(O)cc1 | -28.5 | –
CCOC(=O)COn1c(=O)c(-c2ccc(Br)cc2)[n+]([O-])c2ccccc21 | 3.1 | –
O=S(=O)(Nc1cc(Sc2ncn[nH]2)c(O)c2ccccc12)c1ccccc1 | -29.8 | –
O=C(Nc1ccc(N2CCOCC2)cc1)c1cccc2ccccc12 | -29.2 | –
O=C1[C@@H]2[C@@H](CN3CN(c4ccccc4)N=C(c4ccccc4)[C@@]23c2ccccc2)C(=O)N1c1ccccc1 | -0.723 | –
COc1ccc(C(C)(O)c2nc(-c3ccccc3OC)cs2)cc1 (centres undefined) | -27.4 | –
O=c1[nH]c2ccccc2n2c(=S)[nH]nc12 | -3.48 | –
COc1ccc(C(=O)c2sc3nc(-c4ccc(C)cc4)cc(C(F)(F)F)c3c2N)cc1 | – | 8.2 µM (active)
S=c1[nH]nc(-c2cccnc2)n1/N=C/C(Cl)=C\c1ccccc1 | -29.6 | –
O=C(/C=C/c1ccccc1)Nc1ncn[nH]1 | -21.2 | –
COc1ccccc1N=C1NC(=O)/C(=C/c2ccc(N(C)C)cc2)S1 | – | 4.11 µM (active)
COc1ccc2nc(C)cc(SCC(=O)N/N=C/c3cccc4ccccc34)c2c1 | – | 11.2 µM (active)

Structure (SMILES) | max response [%] | Potency
CN1C(=O)C(O)(C2COC(C)(C)CC2=O)c2cc(Br)ccc21 (centres undefined) | -0.16 | –
Cc1ccccc1OCC(=O)N/N=C/c1ccc(N(C)C)cc1 | -27.7 | –
O=S(=O)(Nc1ccc(C(O)(C(F)(F)F)C(F)(F)F)cc1)c1ccc(Cl)c2nonc12 | – | 12.5 µM (active)
Cc1nn(-c2ccc(F)cc2)c(Cl)c1/C=C1\C(=O)Nc2ccccc21 | -19.4 | –
CN(C)c1ccc(/C=N/NC(=O)c2cc(-c3ccc4c(c3)OCO4)n[nH]2)cc1 | – | 17.7 µM (active)
CCOc1ccc(C2CC(c3c(O)c4ccccc4oc3=O)=NN2c2ccccc2)cc1OC (centres undefined) | – | 13 µM (active)
Oc1ccc(C2=NNC(=NCc3ccc4c(c3)OCO4)SC2)c(O)c1 | -25 | –
CS(=O)(=O)N1N=C(c2ccccc2)CC1c1ccc2c(c1)OCO2 (centres undefined) | – | 14 µM (active)
CCN(CC)c1ccc(/C=C2\C(=N)N3N=C(CC(=O)N4CCOCC4)SC3=NC2=O)cc1 | – | 0.396 µM (active)
CCOc1ccccc1C1CC(c2cccs2)=NN1S(C)(=O)=O (centres undefined) | -22.3 | –
Nc1c(C(=O)c2ccccc2)sc2nsc(SCCN3CCCC3)c12 | – | 14 µM (active)
N#Cc1c(-c2ccc(F)cc2)c(-c2ccc(F)cc2)nn(CCO)c1=O | – | 7.04 µM (active)
COc1cccc(NC(=O)c2sc3nc(C)c(C(=O)Nc4ccc(C)cc4C)c(-c4ccco4)c3c2N)c1 | -5.66 | –
COc1ccc(NC(=S)Nc2ncccc2C)c(OC)c1 | 0.806 | –
N#Cc1c(NC(=O)c2ccc([N+](=O)[O-])o2)sc2c1CCC2 | -22.4 | –
Nc1c(C(=O)O)sc2nc(-c3ccc(F)cc3)cc(-c3ccccc3)c12 | -11.4 | –
O=C(Nc1nc(NC(=O)c2ccco2)n(-c2ccccc2)n1)c1ccccc1 | -10.5 | –
Cc1ccc(C(=O)O)cc1Nc1nc2ccccc2n2nnnc12 | -4.15 | –
COc1ccc2c(c1)c(/C=C/c1cc[n+](C)cc1)cn2C | – | 2.23 µM (active)
COc1ccc(-c2cnc3c(NC=O)cc(-c4ccccc4)cn23)cc1OC | – | 4.98 µM (active)
CCOC(=O)c1ccc(N=Nc2c(C)c(C#N)c(O)[nH]c2=O)cc1 | -0.299 | –
CCOC(=O)c1c(NC(=O)CSc2nc3ccc(OC)cc3[nH]2)sc2c1CC(C)(C)NC2(C)C | -17.3 | –
